Here are results for 52 molecules from ChEMBL document CHEMBL3988442, “University of Dundee, Small-Polar-MMV Screening Library” (2021).

About 13,000 (27%) of roughly 48,000 compounds showed an effect of 50% or more. This is one part of the list.

The subject of the assay is Wolbachia pipientis. As to the kind of experiment: Anti-Wolbachia Cell-Based Screen. Format: functional. On the set-up: scale not given: in the data most compounds retested in dose-response had high values. The following applies: 5 µM.
As to `c1cn(CCc2c[nH]cn2)c(-c2cc(CN3CCCC3)cs2)n1`, the “Percent Effect” value was -0.5916%. In the case of `CC(C)C(C(=O)NCC1CC1)n1cnc2cc(F)c(F)cc21` (configuration not stated) it was -9.964%. In the case of `O=C(NCc1cccc(F)c1F)c1cc(CN2CCCC(O)C2)on1` (configuration not stated) it was -4.232%. Under `Cn1cc(S(=O)(=O)N2CCCC2Cn2ccnc2)cc1C(N)=O` (configuration not stated) stands -5.902%; under `O=C(O)C(F)(F)F.O=C(O)C(F)(F)F.O=C(O)C(F)(F)F.c1cncc(C[C@H]2[C@H](N3CCOCC3)CCN2Cc2cccs2)c1`, -5.101%. In the case of `CC1=C(C#N)C(=O)NC(=O)/C1=C\c1c(C)nn(-c2ccccc2)c1O`, the “Percent Effect” value worked out at 95.98%. Take `CNC(=O)c1sccc1S(=O)(=O)NC`: the “Percent Effect” value is -5.377%. Take `O=C(c1ccccn1)N1C[C@@H]2CC[C@H](C1)N(C(=O)CCC(F)(F)F)C2`: the “Percent Effect” value amounted to -20.57%. In the case of `O=C1N(Cc2ccccc2F)CCCC12CCN(C1CCSCC1)C2` (configuration not stated) it was -13.98%. With `CC(C)COCc1cncc2c1CCN(C(=O)c1cscn1)C2.O=C(O)C(F)(F)F`, the “Percent Effect” value is 82.53%. In the case of `CCN(CC)c1ncnc2c1CCN(c1ccc(C)nn1)CC2` it was 109.1%; in that of `O=C(NCc1ccco1)[C@@]12CCO[C@@H]1CCN(CC1CCOCC1)C2.O=C(O)C(F)(F)F`, -4.272%. Regarding `Cc1nc(C(C)NC(=O)COc2ccc(F)cc2)n[nH]1` (configuration not stated), the “Percent Effect” value is given as -12.19%. For the molecule `Cc1occc1C(=O)N1CCc2c(CNc3ncccn3)cncc2C1.Cl`, the “Percent Effect” value was -10.41%. `CCc1c(C)nc2n(c1=O)CC(C(=O)Nc1sccc1C(=O)OC)CS2` (configuration not stated): the “Percent Effect” value is 119.9%. Under `COc1ccc(F)cc1S(=O)(=O)NCCn1cnc(C)cc1=O` stands 77.48%; under `COc1ncccc1CNC(=O)c1cccnc1O`, -6.886%; under `CCO[C@H]1CO[C@@]2(CCCN(Cc3nc(C)cs3)C2)C1.O=C(O)C(F)(F)F`, -3.246%.

Regarding `CN1CC(=O)N(c2cccc(F)c2)CC12CCN(Cc1nccs1)C2.O=C(O)C(F)(F)F.O=C(O)C(F)(F)F` (configuration not stated), the “Percent Effect” value is -3.054%.

As for `COc1ccccc1CC1CCCN(CC(=O)NC2CC2)C1` (configuration not stated), the “Percent Effect” value is recorded as 10.43%. As to `O=C(C[C@H]1[C@H]2CN(C(=O)Cc3ccccn3)C[C@@H]12)Nc1cccnc1`, the “Percent Effect” value is listed as -5.449%. Regarding `COc1ccccc1CNC(=O)C(C)N1CC(n2nc(C)cc2C)C1` (configuration not stated), the “Percent Effect” value is -6.868%. Under `Cc1cc(C)n(CC2CCCCN2C(=O)c2cnn(C)c2)n1` (configuration not stated) stands -4.108%; under `CCc1noc(C(C)N2CCN(Cc3nc(C)c(C)o3)CC2)n1` (configuration not stated), 17.35%. For the molecule `Cc1ccc2c(n1)N(CCN(C)C)CCN(Cc1c(C)noc1C)C2.O=C(O)C(F)(F)F.O=C(O)C(F)(F)F.O=C(O)C(F)(F)F`, the “Percent Effect” value is 11.23%. In the case of `CCCc1cnc(C)nc1N1CCC2(CC1)CNC(=O)O2`, the “Percent Effect” value was 7.463%.

For the molecule `Cc1ccc(CC(=O)NCC(O)c2cc(Cl)cc(Cl)c2)cn1` (configuration not stated), the “Percent Effect” value is 3.357%. In the case of `Cc1ccsc1CCNC(=O)C1(Oc2cccnc2C)CCNCC1` it was 14.81%; in that of `Cc1ccoc1C(=O)N1Cc2c(Cn3ccnc3)nn(C)c2C1.O=C(O)C(F)(F)F`, 12.61%; in that of `c1cncc(O[C@H]2COCCN(Cc3c[nH]c4ccccc34)C2)c1`, 0.3938%. `OCC1CCCCN1Cc1cc(O)c2cccc(F)c2n1` (configuration not stated): the “Percent Effect” value is listed as -10.07%. With `CCOCC1CN(C(=O)c2ccnnc2)Cc2cnn(C)c21` (configuration not stated), the “Percent Effect” value is on record as 100.5%. For the molecule `O=C(CC1CC1)N[C@@H]1CN(Cc2ccc(F)cc2)C[C@@H]2CCCO[C@@H]21.O=C(O)C(F)(F)F`, the “Percent Effect” value was determined as -7.276%. Consider `CCC(C)CNCC1(S(C)(=O)=O)CCOCC1` (configuration not stated), for which the “Percent Effect” value is listed as -24.39%. On to `Cc1cc(CN(C)C(=O)NC2CCCN(c3ncccn3)C2)no1` (configuration not stated), for which the “Percent Effect” value was determined as -2.323%. In the case of `Cc1ccccc1S(=O)(=O)CCOC(C)C` it was -3.521%; in that of `COc1ccc([C@@H]2CN(c3cc(OC)ncn3)C[C@H]2N(C)C)cc1`, 11.08%; in that of `CN(C)CCN1CC2(CCCN(c3ccc(Cl)cn3)C2)CCC1=O` (configuration not stated), -8.264%.

With `CN1CC[C@]2(CN(CC3CC3)C[C@H]2c2ccccc2)C1=O`, the “Percent Effect” value worked out at 103.2%. Under `CC(c1cccc(S(N)(=O)=O)c1)N(C)CCCOc1ccccc1` (configuration not stated) stands 114.5%. As to `CC(=O)c1c[nH]c(C(=O)N2CCN(C(C(N)=O)c3ccccc3)CC2)c1` (configuration not stated), the “Percent Effect” value is -4.109%. With `Cc1nc(CNC(C)c2cccc(N3CCCC3=O)c2)cs1.Cl` (configuration not stated), the “Percent Effect” value is given as -6.766%. As to `Cc1nc(Nc2nccs2)cc(C2CN(C(C)C)C2)n1`, the “Percent Effect” value is 64.11%. As for `Cc1nc(CNC(C)c2cccc(S(=O)(=O)N(C)C)c2)no1` (configuration not stated), the “Percent Effect” value was -7.216%.

With `COC1CCCN(Cc2cc(O)c3cc(C)cc(C)c3n2)C1` (configuration not stated), the “Percent Effect” value is -4.558%. In the case of `CN(C)Cc1nn(C)c2c1CCN(C(=O)c1cnccn1)C2.O=C(O)C(F)(F)F` it was -5.117%; in that of `CCN1CCC(CNC(=O)C(c2ccccc2F)N(C)C)(N(C)C)CC1` (configuration not stated), 4.874%; in that of `COc1ccc(-c2nc(CNC3CCc4nc(C)nn4C3)no2)cc1` (configuration not stated), 131.6%. Under `CCN(CC)c1ncccc1CNCc1ccc(Cl)s1` stands 99.51%; under `CCNC(=O)[C@@H]1C[C@H](NC(=O)Cc2ccsc2)CN1Cc1ccc(C)o1`, 8.656%; under `CCC(CO)N(Cc1ccsc1)CC1CC1` (configuration not stated), -8.901%.

In the case of `CCN(Cc1ccoc1)C(C(N)=O)c1cccc(Br)c1` (configuration not stated), the “Percent Effect” value was 12.55%.
